The text below walks through data of PubChem BioAssay.

Assay [1] is described as follows: binders of probe aFSTL3 on microarray, primary screen, stem cell growth factor project, biochemical, small-molecule microarray, fluorescence 635/667 (AID 1064).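 Also: measures binding of the biotinylated anti-FSTL3 antibody to printed compounds.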 To be noted: higher = more signal.
Assay [2] can be described thus: binders from COS7 lysate, DM2A8 probe, primary screen, torsin A project, cell lysate, small-molecule microarray, fluorescence 635/667 (AID 1065). To be noted: higher = more signal, COS7 lysate expressing mutant human TOR1A.
The nature of assay [3]: binders of probe aFGF2 on microarray, primary screen, stem cell growth factor project, biochemical, small-molecule microarray, fluorescence 635/667 (AID 1067).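 Also: measures binding of biotinylated aFGF2 protein to printed compounds on slides; z-score merges feature fluorescence and signal-to-noise across triplicate slides.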 To be noted: higher = more signal.
The nature of assay [4]: binders of probe aFGF10 on microarray, primary screen, stem cell growth factor project, biochemical, small-molecule microarray, fluorescence 635/667 (AID 1071).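 Also: score merges 667 nm spot intensity and signal to noise from triplicate slides.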 As to conditions: higher = more signal.
The target of assay [5] is Neurogenic locus notch homolog protein 2 (Homo sapiens) (UniProt Q04721). In words: Notch2 binders on small-molecule microarrays, primary screen, biochemical, small-molecule microarray, 635 nm fluorescence, stem cell growth factors (AID 1073). As to conditions: Notch2 binding, higher = more signal.
Assay [6] addresses Pro-neuregulin-1, membrane-bound isoform (Homo sapiens) (UniProt Q02297). In words: NRG1 binders on small-molecule microarrays, primary screen, psychiatric disease protein project, biochemical, small-molecule microarray, fluorescence 635/667 (AID 1075).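 Also: score combines 667 nm spot fluorescence with signal to noise.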 As to conditions: NRG1 binding, 635 nm fluorescence, higher = more signal.
The subject of assay [7] is Neuregulin-1 EGF-like domain. Nature of the assay: binders of neuregulin-1 EGF-like domain, primary screen, biochemical, small-molecule microarray, 635 nm fluorescence (AID 1081).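 Also: binding of the protein to compounds printed on small-molecule microarray slides.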 To be noted: small-molecule microarray binding, higher = more signal.
Assay [8] can be described thus: FRG1 promoter luciferase signal modulators, primary screen, FRG1 inhibition for FSHD, cell-based, C2C12 myotubes, firefly/Renilla luciferase, luminescence (AID 1084). As to conditions: higher = more signal, called active from +8 up or from −8 down.
The nature of assay [9]: binders of probe aFST on microarray, primary screen, stem cell growth factor project, biochemical, small-molecule microarray, fluorescence 635/667 (AID 1086).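 Also: score merges 667 nm fluorescence with signal-to-noise of each printed compound spot.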 As to conditions: higher = more signal.
Assay [10] is described as follows: binders of probe aHhip on microarray, primary screen, stem cell growth factor project, biochemical, small-molecule microarray, fluorescence 635/667 (AID 1087).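 Also: score merges spot fluorescence at 667nm with spot signal to noise ratio.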 To be noted: higher = more signal.
Assay [11] concerns PRMT1 (protein arginine N-methyltransferase 1). In words: PRMT1 binders on small-molecule microarrays, primary screen, biochemical, small-molecule microarray, 635 nm fluorescence (AID 1088).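 Also: binding of Prmt1 protein to compounds spotted on small-molecule microarray slides.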 As to conditions: small-molecule microarray binding, higher = more signal.
Assay [12] in a line: yeast growth modulation, basal conditions, primary screen, YJM789 clinical isolate, OD600, 24 h (AID 1089).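 Also: growth of clinical yeast isolate S. cerevisiae YJM 789 seeded 1000 cells per well; test concentration not given here.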 To be noted: S. cerevisiae YJM789 growth, higher = more signal, called active from +8 up or from −8 down.
Assay [13] can be described thus: fission yeast growth modulation, primary screen, strain 972, OD600, 24 h, no modulator (AID 1090).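 Also: basal condition with compound alone and no growth modifier present; test concentration not given here.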 As to conditions: S. pombe 972 growth, higher = more signal, called active from +8 up or from −8 down.
The nature of assay [14]: S. cerevisiae growth modulation with rapamycin, primary screen, strain BY4716, OD600, 96 h (AID 1091). Also: test concentration not given here. To be noted: higher = more signal, called active from +8 up or from −8 down.
Assay [15] deals with Torsin-1A-interacting protein 2 (Homo sapiens) (UniProt Q8NFQ8). Nature of the assay: LULL1 binders on small-molecule microarray, primary screen, cell lysate, human LULL1 lysate, 635/667 nm fluorescence (AID 1092).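 Also: probe is lysate of COS7 cells overexpressing human LULL1; score merges per-feature 667 nm fluorescence with signal-to-noise.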 To be noted: hLULL1 lysate binding, 635 nm fluorescence, higher = more signal.
Torsin-1A-interacting protein 2 (Homo sapiens), sequence (Q8NFQ8 whole entry, looked up): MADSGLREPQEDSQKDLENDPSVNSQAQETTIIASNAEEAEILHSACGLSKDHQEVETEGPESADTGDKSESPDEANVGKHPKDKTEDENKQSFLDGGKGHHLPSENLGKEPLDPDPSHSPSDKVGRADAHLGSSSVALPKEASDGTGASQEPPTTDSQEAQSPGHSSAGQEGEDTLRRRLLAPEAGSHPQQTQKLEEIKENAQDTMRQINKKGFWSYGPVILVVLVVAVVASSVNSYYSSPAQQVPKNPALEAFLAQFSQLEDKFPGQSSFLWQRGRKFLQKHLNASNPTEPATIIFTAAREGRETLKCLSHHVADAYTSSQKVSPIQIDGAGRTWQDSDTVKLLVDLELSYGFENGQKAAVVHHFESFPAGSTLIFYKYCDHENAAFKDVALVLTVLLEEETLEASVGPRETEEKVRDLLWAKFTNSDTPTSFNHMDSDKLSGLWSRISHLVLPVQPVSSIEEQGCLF
Assay [16] is described as follows: E. coli growth modulation, two-sided OD650, primary screen, E. coli filamentation project, strain DRC41, 24 h (AID 1093).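 Also: MC1000 strain lacking acrAB efflux and sulA so SOS filamentation is blocked; test concentration not given here.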 As to conditions: OD650, 24 h, higher = more signal, called active from +8 up or from −8 down.
A short description of assay [17]: small-molecule microarray binders of probe aLefty2, primary screen, biochemical, biotinylated probe, 635/667 nm fluorescence (AID 1094).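 Also: score merges spot fluorescence near 667 nm with spot signal-to-noise ratio.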 As to conditions: higher = more signal.
The subject of assay [18] is Noggin (protein binding on small-molecule microarray). In words: Noggin binders on small-molecule microarray, primary screen, biochemical, 635/667 nm fluorescence (AID 1095).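 Also: score merges 667 nm feature fluorescence with signal to noise over triplicate slides.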 To be noted: 635 nm fluorescence, higher = more signal.
In assay [19] the target is Neurogenic locus notch homolog protein 3 (Homo sapiens) (UniProt Q9UM47). Nature of the assay: NOTCH3 binders on small-molecule microarray, primary screen, biochemical, 635/667 nm fluorescence (AID 1096). To be noted: NOTCH3 binding, 635 nm fluorescence, higher = more signal.
Neurogenic locus notch homolog protein 3 (Homo sapiens), sequence (Q9UM47 whole entry, looked up): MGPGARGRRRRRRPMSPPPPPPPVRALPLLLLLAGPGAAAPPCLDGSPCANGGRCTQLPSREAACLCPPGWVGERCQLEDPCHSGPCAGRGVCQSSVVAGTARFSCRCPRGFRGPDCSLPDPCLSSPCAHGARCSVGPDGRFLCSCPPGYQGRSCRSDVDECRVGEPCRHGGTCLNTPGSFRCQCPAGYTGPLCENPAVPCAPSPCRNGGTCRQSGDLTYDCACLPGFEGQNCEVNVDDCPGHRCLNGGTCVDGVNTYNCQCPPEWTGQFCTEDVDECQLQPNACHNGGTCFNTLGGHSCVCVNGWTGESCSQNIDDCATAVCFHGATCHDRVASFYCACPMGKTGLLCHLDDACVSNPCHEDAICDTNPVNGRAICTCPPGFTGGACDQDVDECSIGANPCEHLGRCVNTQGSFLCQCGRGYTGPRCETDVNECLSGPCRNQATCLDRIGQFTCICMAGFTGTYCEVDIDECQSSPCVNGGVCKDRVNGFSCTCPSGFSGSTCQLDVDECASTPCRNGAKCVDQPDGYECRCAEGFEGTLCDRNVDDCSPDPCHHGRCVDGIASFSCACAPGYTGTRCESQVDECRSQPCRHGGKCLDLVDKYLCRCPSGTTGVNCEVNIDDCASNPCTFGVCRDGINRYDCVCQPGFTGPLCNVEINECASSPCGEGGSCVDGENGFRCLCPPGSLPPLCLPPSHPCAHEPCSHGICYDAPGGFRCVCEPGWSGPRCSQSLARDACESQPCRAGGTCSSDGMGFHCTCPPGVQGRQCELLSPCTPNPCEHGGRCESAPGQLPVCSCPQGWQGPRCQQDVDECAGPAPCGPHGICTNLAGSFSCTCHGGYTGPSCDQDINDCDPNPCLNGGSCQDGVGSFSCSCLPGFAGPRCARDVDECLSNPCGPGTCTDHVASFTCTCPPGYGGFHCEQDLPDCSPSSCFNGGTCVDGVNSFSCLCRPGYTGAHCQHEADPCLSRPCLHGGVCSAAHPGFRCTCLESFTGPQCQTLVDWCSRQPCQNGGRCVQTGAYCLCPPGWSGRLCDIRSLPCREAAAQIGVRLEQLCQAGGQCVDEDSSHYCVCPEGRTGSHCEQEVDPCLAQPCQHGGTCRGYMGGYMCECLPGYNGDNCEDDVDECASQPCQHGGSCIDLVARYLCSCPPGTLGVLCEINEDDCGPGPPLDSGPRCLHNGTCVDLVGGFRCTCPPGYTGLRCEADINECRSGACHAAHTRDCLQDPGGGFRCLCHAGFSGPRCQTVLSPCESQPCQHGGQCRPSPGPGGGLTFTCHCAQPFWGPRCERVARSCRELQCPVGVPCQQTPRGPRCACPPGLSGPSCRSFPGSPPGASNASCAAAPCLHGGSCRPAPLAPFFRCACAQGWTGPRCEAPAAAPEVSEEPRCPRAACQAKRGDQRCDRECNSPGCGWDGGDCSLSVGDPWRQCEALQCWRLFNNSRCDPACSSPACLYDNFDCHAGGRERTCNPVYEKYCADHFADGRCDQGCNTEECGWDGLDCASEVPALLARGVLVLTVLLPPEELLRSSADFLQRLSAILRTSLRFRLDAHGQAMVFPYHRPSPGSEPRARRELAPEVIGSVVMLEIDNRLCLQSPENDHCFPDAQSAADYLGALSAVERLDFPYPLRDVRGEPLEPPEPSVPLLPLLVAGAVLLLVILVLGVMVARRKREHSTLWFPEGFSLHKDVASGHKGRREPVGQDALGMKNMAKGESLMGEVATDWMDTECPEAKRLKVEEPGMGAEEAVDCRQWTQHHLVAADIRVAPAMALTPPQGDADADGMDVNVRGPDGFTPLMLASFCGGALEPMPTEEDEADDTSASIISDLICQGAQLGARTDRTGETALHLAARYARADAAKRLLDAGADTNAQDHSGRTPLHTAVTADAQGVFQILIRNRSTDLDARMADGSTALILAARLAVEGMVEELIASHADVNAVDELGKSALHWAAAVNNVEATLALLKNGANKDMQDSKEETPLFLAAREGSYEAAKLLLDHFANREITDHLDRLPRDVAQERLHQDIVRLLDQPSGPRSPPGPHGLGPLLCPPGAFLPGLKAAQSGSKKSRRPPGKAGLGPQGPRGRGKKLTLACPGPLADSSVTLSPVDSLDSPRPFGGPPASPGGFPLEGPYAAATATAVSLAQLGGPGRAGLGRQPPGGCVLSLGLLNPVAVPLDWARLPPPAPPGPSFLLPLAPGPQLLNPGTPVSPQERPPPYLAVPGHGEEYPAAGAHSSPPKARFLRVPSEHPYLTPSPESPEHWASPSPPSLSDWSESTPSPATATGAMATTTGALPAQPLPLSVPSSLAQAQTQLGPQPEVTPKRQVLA
The nature of assay [20]: small-molecule microarray binders of probe aEGFR, primary screen, biochemical, biotinylated probe, 635/667 nm fluorescence (AID 1097).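 Also: probe is a biotinylated anti-EGFR antibody binding compounds printed on slides; score combines fluorescence near 667 nm and signal to noise of each spot.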 As to conditions: higher = more signal.

Active and inactive are the calls of the source.

Pro-neuregulin-1, membrane-bound isoform (Homo sapiens), sequence (Q02297 whole entry, looked up, the tested form may be a part, canonical isoform): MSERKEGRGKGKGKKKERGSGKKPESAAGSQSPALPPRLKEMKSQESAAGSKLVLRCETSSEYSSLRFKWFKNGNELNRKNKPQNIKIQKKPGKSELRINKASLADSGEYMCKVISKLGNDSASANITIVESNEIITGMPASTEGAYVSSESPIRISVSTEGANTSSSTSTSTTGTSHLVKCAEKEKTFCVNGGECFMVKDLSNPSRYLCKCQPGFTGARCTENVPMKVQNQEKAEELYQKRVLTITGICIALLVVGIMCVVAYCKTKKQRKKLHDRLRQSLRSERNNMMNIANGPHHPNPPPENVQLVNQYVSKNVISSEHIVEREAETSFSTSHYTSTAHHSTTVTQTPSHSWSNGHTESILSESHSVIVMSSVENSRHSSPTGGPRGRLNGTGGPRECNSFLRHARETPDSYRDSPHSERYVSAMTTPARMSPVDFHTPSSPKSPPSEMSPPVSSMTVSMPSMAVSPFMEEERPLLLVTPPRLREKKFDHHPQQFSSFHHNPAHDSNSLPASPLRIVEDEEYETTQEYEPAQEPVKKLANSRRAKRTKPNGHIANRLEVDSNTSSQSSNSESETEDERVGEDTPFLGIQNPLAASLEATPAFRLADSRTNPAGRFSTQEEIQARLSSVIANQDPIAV

Consider `COCCCNC(=O)[C@]1(Cc2ccccc2N=[N+]=[N-])N=C(c2ccc(OCCCO)cc2)O[C@@H]1c1ccccc1CN=[N+]=[N-]`, for which the composite z-score stood at 0.201 in assay [1]; 0.157 in assay [2]; 0.182 in assay [3]; 1.05 in assay [4]; 1.68 in assay [5]; 1.49 in assay [6]. The composite z-score in assay [7] was 1.33; in assay [9] it was 1.33; in [10] it was -0.0296; in [11] it was 1.51; in assay [15] it was 3.18; in assay [17], 0.465. Moreover, the composite z-score came to 0.579 in assay [18], 1.09 in assay [19] and 0.606 in [20]. In addition, the z-score in [8] is -0.0402 (inactive); in assay [12] it was -1.24 (inactive); in assay [13] it was -0.365 (inactive); in assay [14], 4.94 (inactive); in [16], 1.01 (inactive).
In the case of `COc1ccc(CCNC(=O)[C@@]2(C)c3ccccc3C(=O)N(Cc3ccccc3)[C@H]2c2ccc(CO)cc2)cc1`, the composite z-score in assay [1] was -0.277; in assay [2] it was 1.25; in assay [3], 0.0626; in [4], 0.299; in assay [5] it was 1.24; in assay [6], 1.67. The composite z-score stood at 1.44 in assay [7]; 0.851 in assay [9]; 0.0286 in [10]; 1.53 in assay [11]; 3.05 in assay [15]; 0.166 in [17]. In addition, the figures for the composite z-score in assay [18], in [19] and in assay [20] were 1.33, 1.07 and 0.0192, respectively. For the same molecule, the z-score was -3.66 (inactive) in [8]; -1.25 (inactive) in [12]; -1.1 (inactive) in [13]; -0.648 (inactive) in assay [14]; -0.0282 (inactive) in assay [16].
On to `OCCCc1cc[n+](Cc2cccc(OC(F)(F)F)c2)cc1`, for which the composite z-score in assay [1] was 0.451; in [2], 0.451; in [3], -0.085; in assay [4], -0.389; in assay [5], 0.272; in [6], 0.564. Moreover, the composite z-score was 1.47 in assay [7]; 0.676 in assay [9]; -0.125 in [10]; 1.54 in assay [11]; 3.24 in assay [15]; 0.2 in assay [17]. In addition, the composite z-score in assay [18] was 0.962; in assay [19], 1.04; in [20], -0.0084. Moreover, the z-score in [8] was 1.7 (inactive); in assay [12], -0.747 (inactive); in assay [13] it was -3.01 (inactive); in assay [14], 0.71 (inactive); in assay [16], -1.65 (inactive).
For the molecule `COCCOC(=O)N1C(=O)[C@@]2(c3cc(C#CC4=CCCCC4)ccc31)[C@H](c1ccc(OCCO)cc1)N1[C@H](c3ccccc3)[C@H](c3ccccc3)OC(=O)[C@H]1[C@@H]2C(=O)Nc1nc2ccccc2s1`, the composite z-score in assay [1] is -0.368; in assay [2] it was 0.115; in assay [3], -0.104; in [4], 0.854; in [5], 1.4; in assay [6] it was 0.93. Moreover, the composite z-score in [7] was 1.12; in assay [9], 0.241; in [10], 0.0722; in assay [11], 1.55; in assay [15] it was 3.06; in assay [17], -0.0242. Besides, the values for the composite z-score in assay [18], in assay [19] and in assay [20] were 0.772, 1.08 and -0.0164, respectively. For the same molecule, the z-score in [8] was 1.89 (inactive); in [12], 1.09 (inactive); in assay [13], 1.04 (inactive); in [14], 3.21 (inactive); in assay [16] it was 1.9 (inactive).
With `CCCC[C@@H]1C[C@H]1[C@@H](NC(=O)c1ccccc1)c1ccc(-c2ccccc2)cc1`, the composite z-score was -0.138 in [1]; 0.535 in [2]; 0.0805 in [3]; -0.0214 in assay [4]; 0.294 in assay [5]; 0.23 in assay [6]. The composite z-score was 0.341 in [7]; 0.442 in assay [9]; -0.21 in assay [10]; 0.409 in assay [11]; 2.3 in assay [15]; -0.12 in [17]. Also, the figures for the composite z-score in [18], in [19] and in assay [20] were 0.364, 0.496 and -0.117, respectively. The z-score in assay [8] is -1.76 (inactive); in [12], -2.02 (inactive); in assay [13], 0.256 (inactive); in assay [14], 2.7 (inactive); in assay [16] it was -0.947 (inactive).
